DSG3 Ab inh: inhibitors of pemphigus antibody binding to human desmoglein-3; binding (percent of control), % at 10 µM; AID 588358; 0.48% of 310,000 active; P32926; DSG3-coupled beads, scFv-anti-DSG3-GFP binding, flow cytometry; hits give low values;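 active = binding more than 3 SD below its plate's average and above zero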;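 also: hits lower antibody fragment binding to DSG3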
ADAM10 inh: ADAM10 inhibition, QFRET primary screen | O14672 | recombinant ADAM10, EDANS/DABCYL FRET peptide cleavage, 3 h | inhibition, % at 7 µM | 0.62% of 370,000 active;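 active = inhibition above a per-campaign cutoff equal to the mean of compounds falling between control-based bounds plus 3 SD, cut at about 20% in these data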;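 also: 0% = DMSO wells while the 100% control is not disclosed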
rCAG binder-1: r(CAG) repeat RNA binding; TO-PRO-1 dye displacement fluorescence; inhibition, % at 3 µM; AID 651821; 1.3% of 370,000 active;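 active = inhibition above the plate cutoff, the mean of all test compounds on that plate plus 3 SD, cut at about 35% in these data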;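 also: 0% = DMSO alone and 100% = 100 µM mitoxantrone as full dye displacement; higher means more dye released from RNA so lower well fluorescence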
KLK7 zymogen act: proKLK7 (human) activation, primary screen; P49862; purified proKLK7, EDANS-DABCYL substrate fluorescence; 100% is mature enzyme control, 0% vehicle; activation, % at 7 µM; 0.9% of 370,000 active;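 active = activation above the mean of all tested compounds plus 3 SD, computed per campaign excluding outliers beyond control limits, cut at about 13% in these data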
Target sequence (P49862 whole entry, looked up): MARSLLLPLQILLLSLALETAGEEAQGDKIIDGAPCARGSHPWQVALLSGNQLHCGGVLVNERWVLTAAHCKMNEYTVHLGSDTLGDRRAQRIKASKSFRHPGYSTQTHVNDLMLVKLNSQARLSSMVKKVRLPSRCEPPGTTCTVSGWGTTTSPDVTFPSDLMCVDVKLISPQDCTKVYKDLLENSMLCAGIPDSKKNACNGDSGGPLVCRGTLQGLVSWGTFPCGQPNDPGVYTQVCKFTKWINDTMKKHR
MPTP inh: blocks calcium-induced mitochondrial swelling; isolated mouse mitochondria, Ca2+ swelling absorbance, 30 min; inhibition, % at 10 µM; 1.4% of 360,000 active; AID 602449;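 active = inhibition of 50% or more, scaled per plate between neutral and stimulator controls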;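 also: 0% = DMSO wells given calcium and 100% = 1 mM EGTA wells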
ADAM17 inh: inhibitors of human ADAM17 | P78536 | recombinant ADAM17, EDANS/DABCYL FRET peptide cleavage | inhibition, % at 6.95 µM | 0.83% of 370,000 active | AID 720648;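 active = inhibition above the mean of compounds lying between control limits plus 3 SD, set per campaign, cut at about 8.5% in these data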;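 also: 0% = DMSO-only wells as the low control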
rCAG binder conf: r(CAG) RNA repeat binding, confirmation. shares compounds with rCAG binder-1. TO-PRO-1 dye displacement fluorescence. inhibition, % at 3 µM. 70% of 4,300 active;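 active = inhibition above a per-plate cutoff, the mean inhibition of sample wells plus 3 SD, cut at about 35% in these data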;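 also: loss of TO-PRO-1 fluorescence as compound displaces dye from 1x1 AA loop RNA; 0% = DMSO only wells and 100% = 100 µM mitoxantrone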
DNA CAG counter: disrupts DNA CAG TO-PRO-1 complex, flagging rCAG hits. shares compounds with rCAG binder-1. d(CAG) DNA oligo TO-PRO-1 dye displacement, fluorescence. inhibition, % at 3 µM. 94% of 4,300 active;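 active = inhibition above its plate's cutoff, the mean test-well inhibition plus 3 SD, cut at about 4.8% in these data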;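 also: 0% = DNA dye mix with DMSO and 100% = 100 µM mitoxantrone; hits displace the dye from DNA and so lower well fluorescence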
DNA CAG DR: counter-screen for rCAG binders: inhibitors of DNA CAG TO-PRO-1 complex | shares compounds with rCAG binder-1 | AID 686960 | 20% of 250 active | IC50, µM | DNA CAG/GTC duplex TO-PRO-1 dye displacement fluorescence; in the data active = IC50 below about 10 µM
dCAG TOPRO ctr: counter-screen for rCAG binders: DNA CAG TO-PRO-1 complex inhibitors, late stage. AID 720649. d(CAG) DNA duplex TO-PRO-1 dye displacement, fluorescence. IC50, µM. shares compounds with rCAG binder-1. 80% of 30 active
rCAG binder-2: r(CAG) repeat RNA binding, TO-PRO-1 displacement; AID 720651; r(CAG) RNA TO-PRO-1 dye displacement, fluorescence; 100% of 30 active; IC50, µM; shares compounds with rCAG binder-1
An asterisk follows results filed as active; i = inactive; . = not tested or not shown. Hits are enriched below; roughly 4.7% of the tested compounds scored in any of these assays. Unless noted, no rule for the calls is given here.

SMILES	DSG3 Ab inh	ADAM10 inh	rCAG binder-1	KLK7 zymogen act	MPTP inh	ADAM17 inh	rCAG binder conf	DNA CAG counter	others
O=S(=O)(Nc1nc(-c2ccco2)c(-c2ccco2)s1)c1ccc(F)cc1F	98	-24	62*	1	1	-10	53*	20*
C=CCSC1=N/C(=C\C=C\c2ccco2)C(=O)S1	100	-4	58*	0	4	-6	45*	21*	DNA CAG DR=i
CCc1cccc2c(/C=N/NC(=O)c3cccc(S(=O)(=O)Nc4ccccc4Cl)c3)c[nH]c12	.	5	57*	0	-3	3	72*	31*	DNA CAG DR=i
S=c1[nH]nc(Cc2sc(-c3ccccc3)nc2-c2ccccc2)o1	.	5	61*	-1	0	-2	47*	17*
COC(=O)c1ccc(/C=N\NC(=O)c2c(C)nc3ccc(Cl)cn23)cc1	93	.	.	.	1	.	.	.
Cc1cc(N/N=C/c2ccc(O)c(C)c2O)nc(-c2ccccc2O)n1	129	-6	62*	-126	4	1	53*	24*
Cc1cccc(OCC(=O)Nc2ccc(S(=O)(=O)Nc3onc(C)c3C)cc2)c1C	104	7	41*	0	1	0	26	6.5*
COC(=O)C[C@@H]1CC[C@H]2[C@@H](COc3ccc(NC(=O)Nc4ccccc4)cc3C(=O)N2C)O1	.	0	2	0	.	0	.	.
COc1ccc2oc(C(=O)Nc3nc(-c4ccccn4)cs3)c(C)c2c1	95	-151	11	0	-2	-54	.	.
COc1ccc(N(C=O)C(C(=O)Nc2c(C)cccc2C)c2ccccc2)cc1 (centres undefined)	114	-4	-9	1	0	1	.	.
O=C1N=c2ccccc2=C1c1sc(NS(=O)(=O)c2ccccc2)nc1O	107	-5	41*	0	0	0	25	6.0*
Cn1nc(C(F)(F)F)c2cc(C(=O)O)sc21	116	-5	0	0	0	-3	.	.
Cc1ccc(C)c(-c2cc(C(=O)Nc3nccs3)c3ccccc3n2)c1	100	17	7	-1	0	3	.	.
CCOc1ccc(-n2c(=S)sc3c(=O)[nH]c(SCC(=O)C(C)(C)C)nc32)cc1	101	10	37*	0	7	1	66*	30*
O=C(NCCCl)Nc1cccc(Br)c1	103	-5	0	0	0	-2	.	.
C=CC[C@]12C[C@@]3(O[C@H](c4ccccn4)N=C3C[C@H](c3ccc(OC)cc3)[C@H]1C)N(C1CCN(Cc3ccccc3)CC1)C2=O	.	5	7	0	.	3	.	.
Cc1ccc(NC(=O)CN(C)C(=O)c2cc(-c3ccco3)nc3ccccc23)cc1	97	-264	35*	-5	0	-92	14	8.7*
COc1cc(C)c(C(=O)Oc2cc(C)c(C(=O)O)c(O)c2C)c(O)c1C(=O)O	.	-12	15	-1	-1	-2	.	.
CO[C@@H]1[C@@H](OC(N)=O)[C@@H](O)[C@H](Oc2ccc3c(O)c(NC(=O)c4ccc(O)c(CC=C(C)C)c4)c(=O)oc3c2C)OC1(C)C	.	-24	50*	0	-1	-5	56*	26*
COc1ccc(-c2nc3cnccn3c2Nc2ccc(C)cc2)cc1	96	-281	4	-8	-1	-83	.	.
C=CCN1C(=O)c2n[nH]c(C(C)C)c2C1c1ccccc1 (centres undefined)	.	3	0	1	.	0	.	.
CCc1ccc2[nH]c3nc(N/N=C/c4ccc(O)cc4O)nnc3c2c1	95	4	57*	-1	9	-1	35*	22*
N=C1/C(=C\c2ccc(SCc3ccco3)o2)C(=O)N=C2SC=NN12	101	-22	41*	1	4	-9	32	8.4*
O=C(COC(=O)/C=C/c1ccc(Cl)cc1)Nc1ccc2c(c1)OCCO2	85	-1	-3	0	2	-2	.	.
CCN(CC)C(=O)CC[C@H]1CC[C@]2(CCCN(Cc3nccs3)C2)O1	.	-13	3	0	.	-5	.	.
SMILES	DSG3 Ab inh	ADAM10 inh	rCAG binder-1	KLK7 zymogen act	MPTP inh	ADAM17 inh	rCAG binder conf	DNA CAG counter	others
O=C(NC(Cc1c[nH]c2ccccc12)C(=O)O)c1ccccc1 (centres undefined)	98	-3	1	0	3	-1	.	.
O=C(Nc1sc(-c2ccccc2)cc1C(=O)O)c1ccccc1	87	-8	85*	1	15	-8	73*	34*	DNA CAG DR=i
CC(C)=CCCC1(C)C=Cc2c(c(C)cc3c2[nH]c2cc(O)ccc23)O1 (centres undefined)	99	-15	51*	0	3	-2	30	15*
Cc1ccc(CC(=O)Nc2ccc(C(=O)N3CCOCC3)cc2)cc1	105	-3	0	0	-1	2	.	.
O=C1NC(Cc2ccc(O)cc2)c2nc3ccc(Cl)cc3c(=O)n2-c2cc3ccccc3cc21 (centres undefined)	.	-3	23	-2	0	2	.	.
CCOC(=O)c1c(NC(=O)CSc2nnc(-c3c[nH]c4ccccc34)n2CCOC)sc2c1CCCCC2	105	5	15	0	-1	-1	.	.
Cc1noc(NS(=O)(=O)c2ccc(N/C=C\C(=O)c3ccc4c(c3)OCO4)cc2)c1C	97	0	44*	1	-1	3	43*	14*
CC(C)C(=O)OCCCN1CCC2(CCC(c3ccccc3)CC2)C1=O (centres undefined)	.	1	-3	0	.	-1	.	.
CCOC(=O)C1=C(O)/C(=C/c2ccc(OCC(=O)O)c(OCC)c2)SC1=Nc1ccc(OC)cc1	98	-2	56*	-2	1	2	64*	22*
CCOC(=O)N1CCN(C(=O)c2cc3cc(Cl)ccc3[nH]2)CC1	95	-5	-1	0	1	-3	.	.
